Screening data (PubChem)
Hits are enriched below; roughly 19% of the tested compounds scored in any of these assays.
TDP1 cell CPT: DT40-hTDP1 cell growth loss with CPT. chicken DT40 Tdp1-/-;hTDP1 cells + 20 nM CPT, ATP luminescence, 48 h. Potency, µM (top dose mostly 46.2 µM), without a hit: at the highest dose activity change, negative = growth inhibition, usual class: inhibitors. 420,000 tested, 12% active. AID 686979; note: potency is the fitted concentration of half-maximal effect; % is set by controls: 0 for no effect and ±100 for the full control effect; nearly all actives have a fitted effect of over 55% in size
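Chicken DT40 Tdp1-/- cells complemented with human TDP1, 400 cells/well, exposed to compounds plus 20 nM camptothecin for at least 48 h at 37 C; viability read as ATP content by CellTiter-Glo luminescence.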
IL-1B inflam inh: blocks inflammasome-driven IL-1 beta release; AID 743279; activity change, % at 57.5 µM; THP-1 LPS/ATP IL-1B secretion, AlphaLISA, 16 h; hits give low values; 360,000 tested, 4.7% active; in the data active = activity change below about -50%; inconclusive = mostly about -30% to -49%; note: % is set by controls: 0 for no effect and ±100 for the full control effect
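THP-1 cells pretreated 1 hr with compounds (up to 57.5 uM final), then stimulated with LPS (250 ng/mL final) plus ATP (1.25 mM final); secreted IL-1B measured by AlphaLISA after 16 hr, decreased signal indicating inhibition.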
SW480 rerep: inducers of DNA re-replication in SW480 colon cancer cells; SW480 DNA re-replication, Hoechst DNA content imaging, 48 h; Potency, µM (top dose mostly 46.1 µM), without a hit: at the highest dose re-replication activation, actives largely listed as activators; 340,000 tested, 1.8% active; AID 624297; note: potency is the fitted concentration of half-maximal effect; % of control where 0% means no effect; nearly all actives have a fitted effect of over 55% in size
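Image-based read-out: total Hoechst fluorescence of nuclei (405 nm excitation, 500-530 nm emission), with hits raising the fraction of high-intensity nuclei. SW480 colon cells incubated 48 hr with compounds at 37 C.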
MCF10A rereplic: DNA re-replication induction in MCF 10a cells | 350,000 tested, 2.9% active | MCF 10A DNA re-replication, Hoechst nuclear intensity, 48 h | Potency, µM (titrated, usually from 46.1 µM), without a hit: at the highest dose activity, positive = re-replication, usual class: activators; note: potency is the fitted concentration of half-maximal effect; % of control where 0% means no effect; nearly all actives have a fitted effect of over 50% in size
BCR signal inh: blocks chronic active B-cell receptor signaling; 340,000 tested, 0.05% active; AID 493014; Potency, µM (doses to about 46.1 µM), inactives show at the top dose activity change, negative = inhibition, most hits filed as inhibitors; ABC-DLBCL IkBa-CBG/CBR reporter, luminescence ratio, 4 h; active = well fitted inhibition curve with a large enough effect in the signal ratio, with a control signal flat, not every such curve was filed as active; inconclusive = small, poorly fitted or top-dose-only effect, or effect the other way, or a change in a side signal; the % refers to the signal ratio;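 note: potency is the fitted concentration of half-maximal effect; plate controls were basal doxycycline-induced cells for no effect and cells given 10 µM MG132 for full effect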
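TMD8 ABC-DLBCL cells carrying doxycycline-inducible green luciferase fused to IkappaBalpha plus unfused red luciferase were exposed to compounds (up to 46 uM) for 4 hrs at 37C. Activity came from the overlap-corrected green/red luminescence ratio.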
TDP1 cell noCPT: qHTS for Inhibitors of human tyrosyl-DNA phosphodiesterase 1 (TDP1): qHTS in cells in absence of CPT; DT40 Tdp1-/- hTDP1 cells, no CPT, ATP luminescence, 48 h; Potency, µM (doses to about 46.2 µM), inactives show top-dose activity change, negative = growth inhibition, actives largely listed as inhibitors; 420,000 tested, 15% active; note: potency is the fitted concentration of half-maximal effect; % is set by controls: 0 for no effect and ±100 for the full control effect; nearly all actives have a fitted effect of over 55% in size
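Readout: luminescence from CellTiter-Glo after 30 min in the dark at RT. Cells: DT40 Tdp1-/- with stable hTDP1, 400/well. Exposure: compounds alone, ≥48 hr, 37 °C.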
An asterisk follows results filed as active; [ ] = dose if it differs, or a comment. Unless noted, calls come from the whole dose curve; as a rule, active = well fitted curve in the direction sought with a large enough effect; inconclusive = small, poorly fitted or top-dose-only effect, or another doubt; inactive = no such curve, though single readings can be large; an effect the other way counts as inactive or inconclusive.

What do the screens show for `CCc1cccc(CC)c1NC(=O)CSc1nnc(C2CC2)n1C`?
TDP1 cell CPT: 16.1%; IL-1B inflam inh: -8.7; SW480 rerep: -11.5%; MCF10A rereplic: -17.0%; BCR signal inh: -10.5%; TDP1 cell noCPT: 5.8%

How did CC1CN(C(=O)Nc2ccc(C(=O)NCCc3ccccc3Cl)cc2)c2ccccc2S1 (configuration not stated) do in these assays?
TDP1 cell CPT: 23.1µM*; TDP1 cell noCPT: 20.6µM*

Results for COc1ccc(C(=O)C[C@@H]2OC[C@H](C)N2S(=O)(=O)c2ccc(C)cc2)cc1OC ?
TDP1 cell CPT: inconclusive; IL-1B inflam inh: 2.5; TDP1 cell noCPT: 18.4µM*

Results for COc1ccc2c(=O)cc(CO)oc2c1 ?
TDP1 cell CPT: inconclusive; IL-1B inflam inh: -10.8; SW480 rerep: 4.5%; MCF10A rereplic: -0.1%; BCR signal inh: 2.8%; TDP1 cell noCPT: -0.3%

How did COc1ccc(N=C2NC(=O)/C(=C/c3ccco3)S2)cc1 do in these assays?
TDP1 cell CPT: inconclusive; IL-1B inflam inh: -55.0*; SW480 rerep: 7.31µM*; MCF10A rereplic: inconclusive; BCR signal inh: inconclusive; TDP1 cell noCPT: inconclusive

Results for Cc1[nH]nc(C(=O)NN=Cc2ccccc2Cl)c1N=NN(C)C ?
TDP1 cell CPT: 9.2µM*; IL-1B inflam inh: -12.2; SW480 rerep: 14.6µM*; MCF10A rereplic: 16.4µM*; TDP1 cell noCPT: 6.51µM*

Results for CCN(CC)c1ccc(C=Nc2cc(C)ccc2C)c(O)c1 ?
TDP1 cell CPT: -8.7%; IL-1B inflam inh: -1.5; SW480 rerep: inconclusive; MCF10A rereplic: 2.5%; BCR signal inh: 0.0%; TDP1 cell noCPT: inconclusive

Results for COc1ccc(Nc2cc(Nc3cc(OC)c(OC)c(OC)c3)ncn2)cc1 ?
TDP1 cell CPT: 18.4µM*; IL-1B inflam inh: -79.7*; SW480 rerep: 3.3%; MCF10A rereplic: inconclusive; BCR signal inh: -8.4%; TDP1 cell noCPT: 20.6µM*

Results for CCN(C[C@H]1N[C@@](Cc2ccccc2)(C(=O)OC)[C@H]2C(=O)N(C)C(=O)[C@@H]12)C(=O)COC ?
TDP1 cell CPT: -14.2%; IL-1B inflam inh: 0.0; SW480 rerep: 7.8%; MCF10A rereplic: 11.3%; BCR signal inh: -3.2%; TDP1 cell noCPT: 11.7%

Results for COc1cc2[nH]c(=O)n(CCCCCC(=O)N3CCN(c4ccccn4)CC3)c(=O)c2cc1OC ?
TDP1 cell CPT: inconclusive; IL-1B inflam inh: 10.9; SW480 rerep: -3.6%; MCF10A rereplic: inconclusive; BCR signal inh: 7.7%; TDP1 cell noCPT: inconclusive

How did COc1ccc(C(=O)OCc2cc(=O)n3c(C)csc3n2)cc1F do in these assays?
TDP1 cell CPT: inconclusive; IL-1B inflam inh: 25.0; SW480 rerep: -9.4%; MCF10A rereplic: -8.2%; BCR signal inh: inconclusive; TDP1 cell noCPT: inconclusive

How did O=C(NN=Cc1ccccc1Cl)c1ccc([N+](=O)[O-])cc1 do in these assays?
TDP1 cell CPT: 6.3%; IL-1B inflam inh: -6.6; SW480 rerep: -11.0%; MCF10A rereplic: -4.9%; TDP1 cell noCPT: 2.1%

What do the screens show for `CC(=O)c1ccccc1Oc1ncnc(N)c1[N+](=O)[O-]`?
TDP1 cell CPT: -12.3%; IL-1B inflam inh: -4.0; SW480 rerep: -10.4%; MCF10A rereplic: -4.9%; BCR signal inh: inconclusive; TDP1 cell noCPT: 16.2%

What do the screens show for `COc1ccc(OCCn2c(CCNC(=O)C3CCCCC3)nc3ccccc32)cc1`?
TDP1 cell CPT: inconclusive; TDP1 cell noCPT: 12.6µM*

What do the screens show for `Cn1c(-c2ccncc2)nc2cc(C(=O)N3CCCC3c3nccs3)cc(NC(=O)C3CCC3)c21` (configuration not stated)?
TDP1 cell CPT: -12.5%[9.04 µM]; TDP1 cell noCPT: -15.3%

Results for CCC(=O)Nc1ccc(C(=O)NNC(=O)C2CCCCC2)cc1 ?
TDP1 cell CPT: 5.9%; IL-1B inflam inh: 7.2; SW480 rerep: 0.3%; MCF10A rereplic: 0.4%; BCR signal inh: 5.0%; TDP1 cell noCPT: 18.4%
